Screen size: about 65,000 compounds; about 2,100 (3.2%) showed an effect of 50% or more. The median lay at about -52%. Only a selection was taken, and strong results are over-represented in it overall.

The subject of this test is Plasmodium falciparum. Description: Screen against P. falciparum Asexual Blood Stage (ABS), at 5uM. Type of test: functional, Dd2. The conditions noted are these: tested at 5 uM.
For the compound `CCOc1ccc(C(=O)N2CCCC2c2c(C)nn(C)c2Cl)cn1` (stereo unspecified), the INHIBITION is reported as -37.6%. With `Fc1ccc(-n2cccn2)c(CN2CCCCC2CCn2ccnc2)c1` (stereo unspecified) the figure was 7.69%. With `c1cc(CNCC2OCCc3cn(CC4CC4)nc32)cs1` (stereo unspecified) the figure was 47%.

As to `Nc1ncc(-c2ccc(C(F)(F)F)cc2)c(C2CCCNC2)n1` (stereo unspecified), the INHIBITION came to 70.9%. With `Cc1cccc(-c2noc(CN3CCn4c(nnc4C4CC4)C3)n2)c1` the figure was -35.8%; with `CC1CCCN(C(=O)c2ccc(N(C)Cc3cnn(C)c3)nc2)C1` (stereo unspecified), -222%. The figure for `CN1CC2(CNCCN(C(=O)Nc3ccccc3)C2)CC1=O` (stereo unspecified) is 33.2%.

Turning to `Cc1ccc(C(C(=O)NCCc2nc(C)cc(C)n2)N(C)C)cc1` (stereo unspecified), the INHIBITION is -102%.

Regarding `CSCc1noc(CNC(=O)C2CCN(C3CCCCC3)CC2)n1`, the INHIBITION was -24.2%. For the compound `COc1ccc(-n2ncc3c2NC(=O)CSC3CC(C)C)cc1` (stereo unspecified), the INHIBITION is reported as -124%. Consider `O=C(CN1CCOC(Cn2cccn2)C1)NCc1ccco1` (stereo unspecified), for which the INHIBITION was -88.2%. Turning to `Cc1cccc(CN2C[C@@H](CN3CCCN(C)CC3)[C@@H](CO)C2)n1`, the INHIBITION is -29.5%.

Consider `OC1CCN(Cc2cc3c(cc2Br)OCCO3)CC1`, for which the INHIBITION is reported as -16.3%. With `Cc1cc(N(Cc2ccccn2)C2CC2)n2nc(C(F)(F)F)nc2n1` the figure was -61.2%. With `CC(C)c1nc(CN2CCCC2CN2CCCC2)cs1` (stereo unspecified) the figure was 68%; with `CN1CCN(C2COC3(CCN(Cc4ccsc4)CC3)C2)CC1` (stereo unspecified), -10.7%; with `Cc1ccc2c(c1)CCC21CCN(C(=O)CN(C)C)CC1`, 50.7%. Regarding `Cc1csc(N2CCN(C(=O)NCCNc3ncccn3)CC2)n1`, the INHIBITION is given as -162%. The figure for `Cc1nc(CN2CCCC(c3cc(C(F)(F)F)[nH]n3)C2)cs1` (stereo unspecified) is -50.2%; for `Cc1ccccc1C(=O)N1C[C@@H]2CCN(c3cccnc3)C[C@@H]2C1` it is -45.5%; for `Cc1cc(CN2CCC(CNS(=O)(=O)c3c(C)noc3C)CC2)c(C)o1` it is 28.4%. With `Cc1nc(CN(C)C2CCN(Cc3c(C)noc3C)C2)no1` (stereo unspecified) the figure was -19.4%; with `Cn1ncc2c(N[C@H]3CCCC[C@@H]3O)nc(C(C)(C)C)nc21`, -65.3%; with `COc1ccc(OC)c(CNCCc2cc(F)cc3c2OCOC3)c1`, 66.3%. The figure for `CN(C)CCN1CCCC12CCCN(Cc1ccoc1)C2` (stereo unspecified) is 68.1%; for `COc1ccc(NC(=O)CNc2ccc(Br)cc2F)cc1` it is -68.8%; for `Cc1ccc(CCC(=O)N2CCC(Nc3cccnn3)CC2)cc1` it is -69.1%.

As for `O=C(c1ccccc1)N1CCCn2c(CN3CCCCC3)nnc2C1`, the INHIBITION is listed as -94.3%. With `CCN1CCCC(CN(C)c2nccc(-c3ccc(C)nc3C)n2)C1` (stereo unspecified) the figure was 26.3%; with `COC(=O)[C@@H]1C[C@H](NC(=O)c2cc(=O)[nH]c3ccc(C)cc23)CN1C`, 5.12%; with `Cc1noc(C)c1-c1ccnc(C2CCNCC2)c1`, -51.7%. Consider `Cc1cnn(CC(C)NCc2ccc(-n3cccn3)cc2)c1` (stereo unspecified), for which the INHIBITION is reported as -72.7%. `CCCc1nc(C(C)(C)NC(=O)C2CC(=O)N(CC)C2)no1` (stereo unspecified): the INHIBITION is on record as -33.1%. The figure for `Cc1cccc(C)c1Oc1ncccc1CNC(=O)C1COC(=O)N1` (stereo unspecified) is -180%. The figure for `O=C(NCCCN1CCOCC1)c1nc(-c2ccc3cc[nH]c3c2)no1` is 20.5%. With `OC1(CN2CCCC2)CCCN(Cc2c[nH]c(CC3CCCC3)n2)C1` (stereo unspecified) the figure was 37.2%; with `Cc1nn(C)c(C)c1-c1ccnc(N(C)Cc2nc(C(C)C)no2)n1`, 66.3%.

On to `Cc1cc(-c2cnc(N3CCC(O)CC3)nc2C(C)C)on1`, for which the INHIBITION was 13.7%. The figure for `COc1cc(N2CCCC(CO)(Cc3ccccc3F)C2)ncn1` (stereo unspecified) is -43.6%; for `CC(C)NC(=O)C1CN(C(=O)N(C)C)CC12CCOCC2` (stereo unspecified) it is -145%. With `Cc1cc(O)c(OCC(=O)Nc2nc3c(s2)CCCCC3)cn1` the figure was -94.4%; with `Cc1cc(C)cc(CN2CCC3(CC2)CC(Nc2ncccn2)CO3)c1` (stereo unspecified), 60.2%; with `CN(C)CC1(O)CCN(S(=O)(=O)c2ccc(Cl)cc2)C1` (stereo unspecified), 42.9%.

For the compound `O=C1NCCN1C1CCN(Cc2coc(-c3ccc(F)cc3)n2)CC1`, the INHIBITION is recorded as -71.8%. Take `COc1cccc(O)c1CN1CCCC(Nc2cccc(F)c2)C1` (stereo unspecified): the INHIBITION was 51.3%.

With `O=C(Cc1ccccc1Cl)NCCN1CCC(c2cccs2)CC1`, the INHIBITION was 63.6%.

For the compound `CC(C)c1nn(C)c(N(C)C)c1CNC1CCc2cc(F)ccc21` (stereo unspecified), the INHIBITION is on record as 0.843%. With `Cc1noc(C)c1CN(C)CCC(=O)N1CCc2sccc2C1` the figure was -54.3%; with `COCC(=O)N[C@@H]1CN(Cc2ccc3c(c2)OCCO3)C[C@H]1O`, -66.5%; with `COc1c(C(=O)NCC(C)C)nnn1Cc1ccccc1`, -128%. On to `Cc1cc(C(=O)N2C[C@@H]3COC[C@]3(CN(C)C)C2)sc1C`, for which the INHIBITION was -113%.

Turning to `Cn1cccc1C(=O)NCc1ccnc(C2CCCOC2)n1` (stereo unspecified), the INHIBITION was -162%. Regarding `CCCC(C)NCc1cccnc1N1CCN(c2ccccn2)CC1` (stereo unspecified), the INHIBITION is listed as 51.4%. The figure for `Cc1ccc(-c2nnc(CN3CCCC(Cn4cncn4)C3)o2)cc1` (stereo unspecified) is -182%; for `COc1ccc2c(c1)sc(=NC(=O)CSCC(=O)Nc1nccs1)n2C` it is -52.2%; for `CCCOCCN1CCC2(CC1)CC(=O)N(Cc1cc(F)cc(F)c1)C2` it is 38.7%. The figure for `Cn1cc([C@@H]2CN(S(=O)(=O)c3ccccc3F)C[C@H]2N)c2ccncc21` is 63.4%. As for `CN(C)C(CNS(=O)(=O)c1ccc(F)cc1F)c1cccn1C` (stereo unspecified), the INHIBITION is listed as 31.8%.

Turning to `Cc1cccc(CN2CCOC(C)(C(=O)N3CCOCC3)C2)n1` (stereo unspecified), the INHIBITION is -28.9%. With `OCC1COCCN(Cc2cc(C3CCCCC3)no2)C1` (stereo unspecified) the figure was -122%; with `O=c1ccc(-c2cccs2)nn1CN1CCN(c2ccccn2)CC1`, -115%. With `c1ccc(-c2nc(CN3CCCC3Cn3cncn3)co2)cc1` (stereo unspecified) the figure was -69.1%; with `CCCN1CCC(CNC(=O)C2(c3cc(C)cc(C)c3)CCC2)C1` (stereo unspecified), 41.6%; with `CS(=O)(=O)NC[C@H]1Cn2c(-c3ccc(Cl)cc3)cnc2CO1`, 57.1%. The figure for `CN(C)Cc1ccnc(C2CCCN2Cc2ccc3ncccc3c2)n1` (stereo unspecified) is 42%; for `Cn1cc(C2CCCN2C(=O)CCCc2ccccn2)cn1` (stereo unspecified) it is -94.3%; for `CN(C)CCN1CCCC12CCN(C(=O)c1ccoc1)CC2` it is -39%. Turning to `COc1ccccc1CN1C[C@@H]2COC[C@]2(COc2cccnc2)C1`, the INHIBITION was determined as 52.9%. The figure for `c1ccc(Cc2noc(CN3CCc4cncnc4C3)n2)cc1` is -48.8%. For `O=C(CCc1ccsc1)NC1CCN(c2cccc(F)c2)CC1`, the INHIBITION is on record as -55.7%. With `c1ccc(OC2CCCC2)c(CNC2CCc3ncnn3C2)c1` (stereo unspecified) the figure was 20.5%.

The values above are taken from ChEMBL document CHEMBL4513216, “Probing the Open Global Health Chemical Diversity Library for Multistage-Active Starting Points for Next-Generation Antimalarials” (ACS Infect Dis, 2020).
